# Test results taken from PMC5540273 (PLoS ONE, 2017).
# Where two headings read alike, the source gives them in different places.
# Assays:
# DYRK1B = details: n = 1
# DYRK2 = details: concentration: 1 μM,replicates: in singlicate; n = 1
# EGFR = details: concentration: 1 μM,replicates: in singlicate; n = 1
# EIF2AK1 = details: concentration: 1 μM,replicates: in singlicate; n = 1
# EPHA1 = details: concentration: 1 μM,replicates: in singlicate; n = 1
# EPHA2 = details: concentration: 1 μM,replicates: in singlicate; n = 1
# EPHA3 = details: concentration: 1 μM,replicates: in singlicate; n = 1
# EPHA4 = details: concentration: 1 μM,replicates: in singlicate; n = 1
# EPHA5 = details: concentration: 1 μM,replicates: in singlicate; n = 1
# EPHA6 = details: n = 1
# [1] = concentration: 1 μM,replicates: in singlicate
# 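Further: KINOMEscan kinase panel screen.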
SMILES,%Inh (DYRK1B; [1]) [%],%Inh (DYRK2) [%],%Inh (EGFR) [%],%Inh (EIF2AK1) [%],%Inh (EPHA1) [%],%Inh (EPHA2) [%],%Inh (EPHA3) [%],%Inh (EPHA4) [%],%Inh (EPHA5) [%],%Inh (EPHA6; [1]) [%],%Inh (DYRK1B; 1 µM) [%],%Inh (EPHA6; 1 µM) [%]
CC(=O)Nc1nc2cnc(Nc3cc(NC(=O)c4cccc(CC(C)(C)C#N)c4)ccc3C)nc2s1,31,0,0,30,0,84,65,54,21,38,–,–
COC(=O)c1cccc(NC(=O)NC2CCN(c3ccnc(NCc4ccc(F)cc4)n3)CC2)c1 [GSK1379860],21,2,51,0,0,10,0,6,0,8,–,–
Cc1ccn2nc(-c3ccc(F)cc3)c(-c3ccncc3)c2c1.Cl [GW457859],10,0,49,8,2,83,19,0,0,4,–,–
Cn1cc(-c2cccc3c(N)c(C(N)=O)nnc23)cn1,8,70,22,18,0,0,24,0,14,17,–,–
CN(c1cccc(CNc2nc(Nc3ccc4c(c3)CC(=O)N4)ncc2C(F)(F)F)c1)S(C)(=O)=O,57,28,3,0,3,0,22,1,0,0,–,–
C[C@@H](Oc1cc(-n2cnc3cc(-c4cnn(C)c4)ccc32)sc1C(N)=O)c1ccccc1Cl [GSK580432],0,21,28,15,19,29,20,7,0,28,–,–
O=C(NCC1CC1)c1ccc(-c2cc(C(=O)NC3CC3)ccc2F)cc1 [GW810445],24,0,15,0,0,0,10,0,0,0,–,–
Nc1nccc(-c2ccc3c(N)n[nH]c3c2)n1 [GSK1034945],75,93.1,24,4,11,0,0,0,0,0,–,–
CS(=O)(=O)c1cccc(CNc2nc(Nc3ccc4c(c3)[C@@H]3C[C@@H]4CNC3=O)ncc2C(F)(F)F)c1,6,12,5,0,12,2,6,2,0,11,–,–
N#Cc1cccc(C(=O)NC2CCN(c3ccnc(Nc4ccc(F)cc4)n3)C2)c1 (stereo not drawn) [GSK1379708],0,0,14,0,1,0,0,0,0,2,–,–
Cn1ccc2ncnc(Oc3ccc(NC(=O)Nc4ccnc(C(F)(F)F)c4)c(Cl)c3)c21,53,0,3,0,0,0,10,29,0,80,–,–
CS(=O)c1ccc(-c2coc3ccc(-c4n[nH]c(=O)o4)cc23)cc1 (stereo not drawn),68,10,0,3,0,0,0,0,0,0,–,–
C[C@@H]1CNc2c(sc3ccc4nc(-c5ccncc5)ccc4c23)C(=O)N1,88,18,0,12,7,0,0,15,1,11,–,–
COc1cccc(C2=C(Nc3cccc(Cl)c3)C(=O)NC2=O)c1 [SB-341556],0,2,25,9,18,19,0,23,0,13,–,–
CCOC(=O)N1CCC(n2cnc(-c3ccc(F)cc3)c2-c2ccnc(N)n2)CC1 [SB-219952],30,21,32,19,9,13,14,9,0,12,–,–
Cc1ccc(Nc2ccnc(Nc3ccc4c(c3)CS(=O)(=O)C4)n2)cc1O.Cl [GW579362],48,88,55,17,91.3,83,78,53,32,53,–,–
COc1cc2c(Nc3ccc(NC(=O)c4ccccc4)cc3)ncnc2cc1OCCCN1CCOCC1 [GSK301329],0,35,90,4,3,4,0,7,0,5,–,–

SMILES,%Inh (DYRK1B; [1]) [%],%Inh (DYRK2) [%],%Inh (EGFR) [%],%Inh (EIF2AK1) [%],%Inh (EPHA1) [%],%Inh (EPHA2) [%],%Inh (EPHA3) [%],%Inh (EPHA4) [%],%Inh (EPHA5) [%],%Inh (EPHA6; [1]) [%],%Inh (DYRK1B; 1 µM) [%],%Inh (EPHA6; 1 µM) [%]
CC(C(=O)NC1CCN(c2ccnc(Nc3ccc(F)cc3)n2)C1)c1ccc(Cl)cc1 (stereo not drawn) [GSK1379713],12,10,28,0,0,14,0,0,0,0,–,–
CC(=O)Nc1ccc(-c2cc3ncnc(SCC(=O)O)c3s2)cc1,22,39,2,0,28,0,0,19,7,22,–,–
O=C(NOCC1CC1)c1cc(Br)c(F)c(F)c1Nc1ccc(I)cc1Cl,17,0,0,0,0,0,0,0,0,0,–,–
Cc1nnc(-c2ccc3occ(-c4ccc(S(C)=O)cc4)c3n2)o1 (stereo not drawn),0,0,0,0,0,3,4,23,1,17,–,–
O=C(Nc1n[nH]c2cc(-c3ccco3)ccc12)C1CC1 [SB-737447],0,31,9,0,0,10,19,0,0,0,–,–
CN(c1ccc2c(c1)nc(NCc1ccc(F)cc1)n2C)c1ccnc(Nc2ccc(CS(C)(=O)=O)cc2)n1.Cl [GW813244],4,30,18,0,0,12,5,20,0,23,–,–
Cn1ccc2ncnc(Oc3ccc(NC(=O)Nc4cnn(C(C)(C)C)c4)c(Cl)c3)c21,62,6,25,0,0,22,54,23,18,89,–,–
Cn1ccc2ncnc(Oc3ccc(NC(=O)Nc4cncc(C(F)(F)F)c4)c(Cl)c3)c21,5,0,0,0,17,81,92.5,57,45,97.5,–,–
COc1cccc(OC)c1C(=O)Nc1cccc(-c2nn3ccccc3c2-c2ccnc(Nc3cccc(F)c3)n2)c1 [GSK361065],–,0,91.7,0,4,11,0,0,11,–,24,11
O=C(Nc1ccc(Oc2ccc3nc(NC(=O)C4CC4)cn3n2)c(F)c1)c1cccn(-c2ccccc2)c1=O,30,0,13,0,51,74,0,26,11,37,–,–
Cn1ccc2ncnc(Oc3ccc(NC(=O)Nc4cccc(C(F)(F)F)c4)c(F)c3)c21,0,0,12,0,51,94.6,58,85,85,97.7,–,–
COc1cccc(CNC(=O)NC2CCN(c3ccnc(Nc4cc(OC)c(OC)c(OC)c4)n3)C2)c1 (stereo not drawn) [GSK1379765],17,9,28,0,11,30,0,3,0,15,–,–
O=C1NCCc2[nH]c(-c3ccncc3)cc21,97.6,97.1,0,0,2,0,0,30,31,41,–,–
CS(=O)(=O)Nc1ccc(-c2ccnc3[nH]ccc23)cc1 [GSK993273],84,44,17,1,19,0,0,20,0,6,–,–
C[C@@H](Oc1cc(-n2cnc3cc(-c4ccncc4)ccc32)sc1C(N)=O)c1ccccc1Cl [GSK479719],18,31,28,18,0,29,100,21,0,29,–,–
NC(=O)Nc1sc(-c2ccc(F)cc2)cc1C(N)=O [GW789449],52,25,23,0,60,25,0,14,7,11,–,–
